From PubChem BioAssay
Sa ugtP lethal – kills S. aureus RN4220 lacking UgtP; hit rate 0.54% among 330,000; S. aureus RN4220 ugtP deletion, OD600 growth, 16 h; AID 1259309; growth inhibition, % (concentration not given with the values); in the data active = growth inhibition above about 68%;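 also: plate controls were untreated wells for no effect and antibiotic for full effect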
VHR inh abs – blocks human VHR1 dual specificity phosphatase; P51452; recombinant VHR phosphatase, pNPP absorbance; inhibition, % at 13.3 µM; hit rate 0.52% among 290,000; AID 1654; in the data active = inhibition above about 50%
Target sequence (P51452 whole entry, looked up): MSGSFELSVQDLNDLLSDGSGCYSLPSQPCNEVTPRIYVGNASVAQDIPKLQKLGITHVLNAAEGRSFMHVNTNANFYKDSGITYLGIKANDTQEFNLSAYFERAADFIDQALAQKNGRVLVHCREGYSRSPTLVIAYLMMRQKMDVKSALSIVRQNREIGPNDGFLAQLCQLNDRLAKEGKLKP
Sa RN4220 lethal – kills Staphylococcus aureus RN4220; S. aureus RN4220 growth, OD600, 16 h; inhibition, % (concentration not given with the values); hit rate 0.33% among 330,000; AID 1259311; in the data active = inhibition above about 85%;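 also: plate controls were untreated cells for no effect and reference antibiotic for full effect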
PfHsp40 yeast – rescue of PfHsp40-mediated yeast toxicity; S. cerevisiae expressing PfHsp40, growth rescue, ATP luminescence; growth rescue, % at 12.5 µM; hit rate 0.68% among 340,000; in the data active = growth rescue above about 28%, passing the limit was not always enough; inconclusive = no clear call, values can overlap the other calls;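 also: yeast W303a lacking pdr1 and pdr3 grown in galactose medium; growth measured after three days at 30 °C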
PrPC TRFRET – cell surface PrPC inhibition, primary TR-FRET screen; P04156; TR-FRET read-out; inhibition, % at 13.8 µM; hit rate 0.43% among 370,000; in the data active = inhibition above about 24%; also: 0% = median of the test wells and 100% = reference compound wells
* marks the source's active call; other numbers are inactive results. A selection: hits, their analogues and other compounds. The true share with any hit is near 1.8%.

`Cc1cccn2c(=O)c(C=NO)c(NCc3ccccc3)nc12` gave Sa ugtP lethal 1.3 and Sa RN4220 lethal 3.4.
`O=C1OC(c2ccccc2)(c2ccc3cc(O)ccc3c2)c2ccccc21` (centres undefined) gave Sa ugtP lethal 92.9*, Sa RN4220 lethal -17.7, PfHsp40 yeast 4.9 and PrPC TRFRET 14.7.
For COC(=O)c1cc(CNC(=O)c2ccccc2Cl)ccc1OC the results were Sa ugtP lethal -0.3, VHR inh abs -3.8, Sa RN4220 lethal 0.3, PfHsp40 yeast 47.3* and PrPC TRFRET -6.2.
O=[N+]([O-])c1cc(Br)ccc1NS(=O)(=O)c1ccccc1 was read as Sa ugtP lethal -10.8, Sa RN4220 lethal 9.9, PfHsp40 yeast 64.8* and PrPC TRFRET -4.0.
CCOC(=O)/C(C#N)=C/Nc1cc(OC)ccc1OC was read as Sa ugtP lethal 1.6, VHR inh abs -11.7, Sa RN4220 lethal 2.3, PfHsp40 yeast -1.5 and PrPC TRFRET 6.6.
Screening CCOC(=O)/C=C(\C)Sc1cc(O)c2ccccc2c1O returned Sa ugtP lethal 93.1*, VHR inh abs 27.7, Sa RN4220 lethal 96.5*, PfHsp40 yeast inconclusive and PrPC TRFRET 1.2.
For CCOC(=O)N1CCC(NC(=O)c2cccn3c(=O)c4cc(Br)ccc4nc23)CC1 the results were Sa ugtP lethal -1.7, VHR inh abs 83.6*, Sa RN4220 lethal 2.5, PfHsp40 yeast -0.4 and PrPC TRFRET -13.5.
`CCOc1ccccc1CN1CCC(n2nccc2NC(=O)C2CCCC2)CC1` gave Sa ugtP lethal 6.5, VHR inh abs 66.4, Sa RN4220 lethal 2.3, PfHsp40 yeast -0.5 and PrPC TRFRET -5.2.
Screening CCOP(=O)(OCC)/C(C#N)=C/c1cc(OC)ccc1OC returned Sa ugtP lethal -0.2, VHR inh abs 52.4*, Sa RN4220 lethal 1.1, PfHsp40 yeast 1.1 and PrPC TRFRET 4.5.
COc1ccccc1N=Nc1ccc(O)c2ncccc12 was read as Sa ugtP lethal -18.0, VHR inh abs 45.8, Sa RN4220 lethal 4.6, PfHsp40 yeast 4.2 and PrPC TRFRET -15.5.
`N#Cc1c2ccc(O)cc2n2ccccc12` gave Sa ugtP lethal 9.7, VHR inh abs 15.5, Sa RN4220 lethal -0.3, PfHsp40 yeast 55.2* and PrPC TRFRET -7.3.
Screening CCN(CC)c1ccc(/C=N/Nc2ccc(C)cc2)c(O)c1 returned VHR inh abs 7.8, PfHsp40 yeast 2.5 and PrPC TRFRET 25.2*.
Screening O=C(N/N=C/c1cccc(Oc2ccccc2)c1)c1ccccc1F returned VHR inh abs -21.7, PfHsp40 yeast -2.9 and PrPC TRFRET 3.5.
Cc1ccc(CNC(=O)CON=Cc2ccc(C(C)(C)C)cc2)cc1 was read as Sa ugtP lethal 37.3 and Sa RN4220 lethal 3.6.
`CCOC(=O)c1c(C)oc2c1c(C=NCC1CCCO1)c(O)c1ccccc12` (centres undefined) gave VHR inh abs 50.8*, PfHsp40 yeast -1.2 and PrPC TRFRET 14.1.
For O=C(CSc1ncnc2sc3c(c12)CCCC3)c1ccccc1 the results were Sa ugtP lethal 22.1, VHR inh abs -9.1, Sa RN4220 lethal 9.9, PfHsp40 yeast -0.3 and PrPC TRFRET -4.3.
Screening O=C1NC2(CCCCC2)N=C1c1ccc(Br)cc1 returned Sa ugtP lethal -3.3, VHR inh abs 54.7*, Sa RN4220 lethal -7.7, PfHsp40 yeast -1.2 and PrPC TRFRET 5.2.
Screening CC(O)[C@@]1(O)CCC2C3CCC4CC(O)CC[C@]4(C)C3=CC[C@@]21C (some centres undefined) returned Sa ugtP lethal 15.8 and Sa RN4220 lethal 8.9.
Screening COc1cc(OC)cc(-c2nc3ccccc3c(=O)n2OC(=O)c2ccc(Br)cc2)c1 returned Sa ugtP lethal -9.6, VHR inh abs 15.2, Sa RN4220 lethal 4.8, PfHsp40 yeast 0.4 and PrPC TRFRET 8.0.
Screening COc1ccc(C=N/N=C2/NC(=O)C(c3ccccc3)S2)c(OC)c1 (centres undefined) returned Sa ugtP lethal 28.6 and Sa RN4220 lethal 3.4.
CCc1ccc(NC(=O)COC(=O)/C=C/c2c(C)nn(C3CCS(=O)(=O)C3)c2Cl)cc1 (centres undefined) was read as Sa ugtP lethal 5.2, VHR inh abs -2.0, Sa RN4220 lethal 5.6, PfHsp40 yeast 59.3* and PrPC TRFRET 8.2.
`O=C(COC(=O)c1ccc([N+](=O)[O-])s1)Nc1ccc(F)cc1` gave Sa ugtP lethal 6.9, Sa RN4220 lethal 7.5, PfHsp40 yeast 1.4 and PrPC TRFRET -18.4.
`Cn1c(/C=C/c2ccccc2)nc2ccccc2c1=O` gave Sa ugtP lethal -6.0, VHR inh abs 1.6, Sa RN4220 lethal 7.0, PfHsp40 yeast 0.0 and PrPC TRFRET 0.9.
Screening COc1ccc2nc(NC3=NCCN3)sc2c1 returned VHR inh abs -1.5, PfHsp40 yeast 125.6* and PrPC TRFRET 6.0.
`O=C(Nc1ccc(Cl)cc1)c1cc2c(cc1O)[nH]c1ccccc12` gave Sa ugtP lethal 97.9*, VHR inh abs -3.9, Sa RN4220 lethal 95.0*, PfHsp40 yeast 24.0 and PrPC TRFRET -1.6.
C=CCSc1nc2c(c(C3CC=CCC3)c1C#N)CCC2 (centres undefined) was read as Sa ugtP lethal 97.2*, VHR inh abs 13.4, Sa RN4220 lethal -3.5, PfHsp40 yeast -0.5 and PrPC TRFRET -3.6.
Screening c1ccc(-c2n[nH]c(-c3ccccc3)c2-c2nc3ccccc3[nH]2)cc1 returned Sa ugtP lethal 5.8, VHR inh abs 33.8, Sa RN4220 lethal -1.0, PfHsp40 yeast 30.0* and PrPC TRFRET 23.1.
For Cn1nnnc1SCC1=C(C(=O)O)N2C(=O)C(NC(=O)Cn3nc(C(F)F)cc3C3CC3)C2SC1 (centres undefined) the results were Sa ugtP lethal 100.7*, VHR inh abs -6.2, Sa RN4220 lethal 100.1*, PfHsp40 yeast -0.9 and PrPC TRFRET -7.8.
For CC(=O)c1ccc(NC(=S)NC(=O)/C=C/c2ccco2)cc1 the results were Sa ugtP lethal 33.5, VHR inh abs -16.3, Sa RN4220 lethal -3.4, PfHsp40 yeast -0.9 and PrPC TRFRET -5.4.
For O=C(O)C1=CC(c2csc3ccccc23)CC(OCCCCO)O1 (centres undefined) the results were Sa ugtP lethal 0.7 and Sa RN4220 lethal 4.5.
For COC(=O)c1sccc1NC(=S)N1C(C)CCCC1C (centres undefined) the results were Sa ugtP lethal 7.2, VHR inh abs 50.6*, Sa RN4220 lethal 5.7, PfHsp40 yeast -1.2 and PrPC TRFRET 12.4.
For O=C(NN=Cc1cccc(Cl)c1)c1n[nH]c2c1CCCC2 the results were Sa ugtP lethal -6.1 and Sa RN4220 lethal 3.1.
`COC(=O)CSc1nc2ccccc2n1CC(=O)N(C(C)C)C(C)C` gave Sa ugtP lethal -2.7, VHR inh abs 51.7*, Sa RN4220 lethal 3.7, PfHsp40 yeast -0.3 and PrPC TRFRET 8.7.
Screening Cc1ccc(CNC(=O)c2ccc(C)s2)cc1 returned Sa ugtP lethal 17.7, Sa RN4220 lethal 18.1, PfHsp40 yeast 0.7 and PrPC TRFRET 7.0.
For CCOC(=O)c1sc(NNC(=O)c2ccc(C)cc2)nc1C the results were Sa ugtP lethal -0.9, VHR inh abs -2.7, Sa RN4220 lethal 2.9, PfHsp40 yeast 0.5 and PrPC TRFRET -0.1.
